Compounds with a hit are over-represented: about 3.4% of the library has one in this group of screens.
GPR151 activ = activators of human GPR151; PathHunter beta-arrestin GPR151 cells, luminescence; activation, % at 11.2 µM; actives 1% (n = 650,000); in the data active means activation above about 4.9%;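 further: 0% = median of compound wells and 100% = cells with positive control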
TEAD-YAP block = TEAD-YAP interaction inhibition; actives 1.4% (n = 640,000); HEK-TIYL cells, TEAD-Gal4/YAP UAS-luciferase luminescence; inhibition, % at 9.12 µM; AID 1259422; in the data active means inhibition above about 32%;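 further: 0% = median of test compound wells and 100% = reference inhibitor wells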
FBW7 act = human FBW7 E3 ligase activation, primary screen; AID 1259310; actives 0.13% (n = 650,000); AlphaScreen FBW7–phospho-cyclin E peptide binding, activator screen; normalized activity (activation), % at 26.1 µM; Q969H0; in the data active means normalized activity above about 1.9%;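 further: purified mutant Fbw7 with reduced substrate affinity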
MITF primary = blocks human microphthalmia-associated transcription factor. AlphaScreen MITF homodimerization, bead proximity signal. inhibition, % at 2.6 µM. actives 0.91% (n = 650,000); in the data active means inhibition above about 50%;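 further: 0% = vehicle wells with protein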
GPR151 confirm = human GPR151 activation, confirmation screen | shares compounds with GPR151 activ | GPR151 PathHunter beta-arrestin cells, luminescence, 90 min; % of EA-reagent control over plate median | activation, % at 11.2 µM | 6,700 tested, under 10 active;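 active means mean percent activation across replicates above the confirmation screen cutoff of 4.91%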
GPR119 ag = counter-screen for GPR151 activators: effect on human GPR119. GPR119 PathHunter beta-arrestin cells, luminescence, 90 min; 0 = compound-well median, 100 = enzyme-acceptor control. shares compounds with GPR151 activ. actives 0.3% (n = 6,700). AID 1508611. activation, % at 11.2 µM;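 active means mean percent activation in the counterscreen above 29.09%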;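 further: counterscreen on off-target GPR119 to flag nonselective hits from the GPR151 activator screen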
Target sequence (Q8TDV5 whole entry, looked up): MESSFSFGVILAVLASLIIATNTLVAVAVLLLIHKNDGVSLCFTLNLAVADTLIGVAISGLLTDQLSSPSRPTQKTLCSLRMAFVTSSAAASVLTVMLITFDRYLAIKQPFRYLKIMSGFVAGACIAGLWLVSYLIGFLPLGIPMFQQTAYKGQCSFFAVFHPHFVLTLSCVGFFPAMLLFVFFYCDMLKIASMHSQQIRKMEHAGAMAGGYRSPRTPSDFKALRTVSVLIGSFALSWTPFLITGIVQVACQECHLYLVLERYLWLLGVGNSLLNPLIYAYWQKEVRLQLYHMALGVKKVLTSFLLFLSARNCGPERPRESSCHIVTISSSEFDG
* marks the source's active call; other numbers are inactive results; x = no result given; ! = a repeat was not active.

SMILES	GPR151 activ	TEAD-YAP block	FBW7 act	MITF primary	GPR151 confirm	GPR119 ag
COc1ccc(NC(=O)N2CCCCCC2)cc1OC	5.5*	-3	0	15	-2	-18
C=CCNC(=O)c1cc(I)ccc1NC(=O)c1ccc(F)cc1	11*	7	0	20	1	-5
O=C(Oc1ccc(-c2ccccc2)cc1)N1CCOCC1	5.8*	-40	0	-2	0	-11
Clc1cccc(CN2CCN(CC3CC=CCC3)CC2)c1 (centres undefined)	1	-7	0	32	x	x
COc1cccc(/C=C2/NC(=O)N(Cc3ccc(Br)cc3)C2=O)c1OC(C)C	0	-7	0	-7	x	x
CCOCCCNC(=S)N1CCN(c2nc(-c3ccc(F)cc3)cs2)CC1	5.8*	33*	0	7	1	21
Nc1ccc(-c2nc3ccccc3s2)cc1N	-7	29	0	-8	x	x
Cc1ccc(-c2csc(NC(=O)c3ccc(S(=O)(=O)N4CCOCC4)cc3)n2)o1	-1	28	0	1	x	x
Cc1ccc(S(=O)(=O)N/N=C/C2=C(Cl)c3c(C)nn(-c4ccccn4)c3CC2)cc1	-1	-1	0	-5	x	x
Cc1nc2c(C(=O)NCc3ccccn3)cnn2c(C)c1Cc1cccc(Cl)c1	8.1*	1	0	-12	2	12
COc1cccc(N2CC(C(=O)Oc3ccc4ccccc4c3)CC2=O)c1 (centres undefined)	7.3*	-8	0	3	0	-1
Cc1cnc(NCCCN2CCCC2=O)nc1NCCCN1CCCC1=O	6.8*	4	0	10	0	-2
CN1CCN(c2ccc(-c3nc4ccc(C(=O)NCc5cccc(C(F)(F)F)c5)cc4s3)cc2)CC1	5.8*	16	0	-4	-1	-19
COc1ccc(C[C@@H]2NC(=O)[C@H]3CN(C(=O)c4cc(Cl)cc(Cl)c4)CCN3C2=O)cc1	7.4*	-1	0	11	1	13
CC(C)OCCCNC(=O)CC1C(=O)NCCN1C (centres undefined)	5.8*	1	0	-1	0	4
O=C(CCCN1C(=O)c2cccnc2C1=O)Nc1ccc(C(F)(F)F)cc1	9.0*	11	0	4	2	0
O=C(NCc1nnc(SCC(=O)N2N=C(c3cccs3)CC2c2ccc(F)cc2)n1-c1cccc(C(F)(F)F)c1)c1ccco1 (centres undefined)	1	12	0	-8	x	x
Cc1nc(N2CCN(c3ccccn3)CC2)c2c(C)c(C(=O)N3CCC(C(N)=O)(N4CCCCC4)CC3)sc2n1	1	16	0	16	x	x
CC(=O)N(C)c1ccccc1NC(=O)CCl	8.7*	-9	0	-12	0	4
O=C1CC(=O)Nc2cc(S(=O)(=O)NCC3COc4ccccc4O3)ccc2N1 (centres undefined)	5.0*	5	0	6	0	3
Cc1cccc(NC(=O)/C(C#N)=C\c2ccco2)c1	1	-62	0	8	x	x
Nc1ccc2nc(/C=C/c3nc4ccc(N)cc4[nH]3)[nH]c2c1	2	16	0	20	x	x
O=C(Nc1ccc(N2CCOCC2)cc1)c1csc(Nc2ccncn2)n1	1	-15	0	33	x	x
COc1ccc(CCC(=O)Nc2nc3c(s2)C(=O)CC(C)(C)C3)cc1	6.5*	14	0	-7	0	-7
Nn1c(SCC(=O)Nc2ccc([N+](=O)[O-])cc2Br)nnc1C(F)(F)F	0	4	0	14	x	x
SMILES	GPR151 activ	TEAD-YAP block	FBW7 act	MITF primary	GPR151 confirm	GPR119 ag
O=C1OC(OC(=O)c2ccccc2)C(Nc2ccccc2)=C1Cl (centres undefined)	-2	-1	0	-2	x	x
CC(C)(C)C(=O)Nc1nnc(SCC(=O)NO)s1	-2	-22	0	10	x	x
CC(=O)Nc1ccc(NS(=O)(=O)c2cc(C(C)(C)C)cc(C)c2C)cc1	6.4*	4	0	-4	0	6
O=c1cc(-c2ccccc2)nc2nn[nH]n12	-6	12	0	3	x	x
O=c1oc2c3c(ccc2c2c1CCC2)OCN(c1ccc(F)cc1)C3	5.1*	3	0	6	0	-12
COc1cccc(-n2nnc3c(N4CCN(S(=O)(=O)c5cc(F)ccc5F)CC4)ncnc32)c1	6.0*	2	0	-5	-1	-4
O=C(c1nc2sccn2c1CN1CCCC(c2nc3ccccc3[nH]2)C1)N1CCCCC1 (centres undefined)	0	-9	0	-13	x	x
OCC1(CCc2ccccc2)CCN(Cc2cnc(N3CCCC3)s2)CC1	6.6*	-3	0	6	-1	-15
O=c1oc2ccccc2nc1/C=C(O)/C=C/c1ccccc1	-1	-32	1	19	x	x
COc1ccc(-n2ncc3c(Nc4ccc(F)cc4F)ncnc32)cc1	0	17	0	2	x	x
CC(C)n1c2ccccc2c2n[nH]c(=S)nc21	6.7*	-4	0	-14	0	-1
CCN(C(=O)CSc1nnc(-c2ccco2)o1)C1CCS(=O)(=O)C1 (centres undefined)	12*	-10	0	-3	1	4
COc1ccc(C)cc1NC(=S)N1CCN(c2ccccn2)CC1	5.1*	-6	0	0	0	-5
O=C1NC(=S)N/C1=C/c1cccc(OCc2ccccc2F)c1	0	-9	0	4	x	x
CC1CCCN(S(=O)(=O)c2cccc3c(S(=O)(=O)N4CCCC(C)C4C)cccc23)C1C (centres undefined)	0	-1	0	-5	x	x
COc1ccc(N2CCN(S(=O)(=O)Cc3ccccc3)CC2)cc1	6.8*	4	0	-10	-1	-12
CC(C)Oc1ccc(CN2CCCC(CO)(Cc3ccccc3)C2)cc1CO (centres undefined)	5.0*	2	1	10	-1	-7
CCCCNS(=O)(=O)c1ccc(OCC)c2ncccc12	0	4	0	-12	x	x
CC(C)Sc1nc(-c2ccco2)nc2c1c(=O)n(C)c(=O)n2C	2	-6	0	-7	x	x
C=CCc1cc(OC)ccc1OCCNCCN	1	6	0	24	x	x
CCOCCCNc1nc2ccccc2n2nnnc12	-1	-15	0	7	x	x
O=C(Nc1c2c(nn1-c1ccc([N+](=O)[O-])cc1)CSC2)c1ccc(Br)o1	5.2*	14	0	8	-1	-4
CSc1nc2c(c(=O)[nH]1)C(c1cccc(O)c1)C1=C(CCCC1=O)N2 (centres undefined)	0	9	0	0	x	x
O=C(O)c1cc(C23CC4CC(CC(C4)C2)C3)ccc1O	14*	6	0	-10	0	-3
COc1ccc(-c2c[n+](CC(=O)OC3CC(C)CCC3C(C)C)c3n2CCCCC3)cc1 (centres undefined)	5.3*	86*	0	18	1	-1

Source: PubChem (The Scripps Research Institute Molecular Screening Center)
